Common to all, as to format: functional
Test [1] relates to Plasmodium falciparum. The experiment in a line: GSK_TCMDC: Inhibition of Plasmodium falciparum 3D7 in whole red blood cells, using parasite LDH activity as an index of growth. Test compounds present at 2uM.
The subject of test [2] is Plasmodium falciparum. The test can be described thus: GSK_TCMDC: Inhibition of Plasmodium falciparum Dd2 in whole red blood cells, using parasite LDH activity as an index of growth. Test compounds present at 2uM.
Test [3] concerns HepG2. The experiment in a line: GSK_TCMDC: Percent inhibition of human HepG2 cell line. Test compounds present at 10uM.

Drawing on ChEMBL document CHEMBL1157539, “Thousands of chemical starting points for antimalarial lead identification” (Nature, 2010), this text covers Inhibition for 60 molecules.

With `COc1ccc(-c2ccc(NC(=O)c3ccc(C#N)cc3)cc2)cc1CN(C)CCO.O=C(O)C(F)(F)F`, the values for the Inhibition in test [1], in test [2] and in test [3] were 99%, 44% and 41%, respectively.
In the same order, the values of `COc1cccc(C(C)(C)NC[C@@H](O)[C@H](Cc2ccccc2)NC(=O)c2cc(C3CCCC3)cc(N3CCCCS3(=O)=O)c2F)c1.O=CO` are 99%, 99% and 16%.
Turning to `CCc1ccccc1N1CCN(CCCC(=O)c2ccc(NC(=O)c3ccc(Cl)cc3)cc2)CC1`, the Inhibition – broadly, the percentage by which the read-out fell short of the control – in test [1] is 90%; in test [2], 4%; in test [3], 17%.
In the same order, the values of `CCCCNC(=O)[C@H](CC1CCCCC1)NC(=O)c1ccc(O)c(-c2ccc(OC)cc2)c1` are 89%, 12% and 0%.
Regarding `CC(=O)Nc1ccc(C#Cc2ccc(-c3c(C)[nH]c(C)c(Cl)c3=O)cc2)cc1`, the figures for the Inhibition in test [1], in test [2] and in test [3] were 90%, 78% and 0%, respectively.
With `COc1cccc(C(=O)Nc2sc3c(c2C(N)=O)CCCC3)c1OC`, the Inhibition in test [1] is on record as 99%; in test [2], 8%; in test [3] it was 6%.
In the same order, the values of `CN(C(=O)c1ccccc1)C1c2cc(C#N)ccc2OC(C)(C)C1O` (stereo not given) are 97%, 4% and 8%.
In the same order, the values of `CC(C)(CNCCOc1ccc(Cl)cc1)c1nc(-c2ccnc(N)n2)c(-c2ccc(Cl)c(O)c2)[nH]1.Cl` are 97%, 19% and 45%.
In the same order, the values of `O=C(Nc1ccc(I)cc1)N1CCc2sccc2C1CN1CCCCC1` (stereo not given) are 90%, 0% and 33%.
Consider `Br.CN(C)CCCOc1ccc(-c2csc(NC(=N)NCc3ccccc3)n2)cc1`, for which the Inhibition in test [1] came to 100%; in test [2], 97%; in test [3], 57%.
In the same order, the values of `O=C(NCCN1CCOCC1)c1csc(C2CCCN(C(=O)c3ccc(O)c(-c4cc(Cl)cc(Cl)c4)c3)C2)n1` (stereo not given) are 97%, 50% and 12%.
The matching figures for `Brc1cccc(Nc2nccc(Nc3ccc(Oc4ccccc4)cc3)n2)c1.Cl`: 89%, 5% and 0%.
In the same order, the values of `COc1ccccc1CNC(=O)c1cc(OC)c(OC)cc1NC(=O)c1cccs1` are 88%, 71% and 12%.
With `Cn1c(CN2CCC(N3CCc4cc(NC(=O)c5ccco5)ccc43)C2)cc2ccccc21` (stereo not given), the results for the Inhibition in test [1], in test [2] and in test [3] were 91%, 92% and 0%, respectively.
In the same order, the values of `COc1ccc2cc(C=NNc3nc4ccccc4[nH]3)c(Cl)nc2c1` are 100%, 90% and 2%.
In the same order, the values of `Cl.NC1CCN(CCc2ccc(NS(=O)(=O)c3cccc4ccccc34)cc2)CC1` are 94%, 4% and 21%.
In the same order, the values of `CCCN(Cc1nnc(-c2ccco2)o1)C(=O)C1CCCN(C(=O)c2ccc(Cl)cc2)C1` (stereo not given) are 96%, 96% and 0%.
As for `Cc1cc(-c2cccc3c(NC(=O)N4CCc5cc6nccc(N7CCN8CCC[C@H]8C7)c6cc54)cccc23)cc(C)n1.Cl`, the figures for the Inhibition in test [1], in test [2] and in test [3] were 100%, 100% and 12%, respectively.
Take `CN1CC[C@@H](Oc2cc(NC(=O)Nc3ccccc3Br)ccc2Cl)C1`: the results for the Inhibition in test [1], in test [2] and in test [3] were 100%, 6% and 26%, respectively.
On to `O=C(/C=C/c1ccc(Cl)c(Cl)c1)NCCCCCN1CCC(NC(=O)Nc2ccccc2Cl)CC1`, for which the Inhibition in test [1] was determined as 100%; in test [2], 23%; in test [3], 56%.
In the same order, the values of `O=C(NCC1CCN(CCN2CCC(c3cn(CCO)c4ccccc34)CC2)CC1)c1ccc(-c2ccc(C(F)(F)F)cc2)cc1` are 100%, 100% and 100%.
As for `CC(=O)NCC(=O)NC1=NC(=N)N(OCc2ccc3ccccc3c2)C(C)(C)N1`, the Inhibition in test [1] worked out at 95%; in test [2] it was 97%; in test [3], 66%.
The matching figures for `COc1cccc(NC(=O)c2cc(Br)cc(N3CCN(c4ccncc4)CC3)c2)c1.O=C(O)C(F)(F)F`: 100%, 79% and 30%.
In the same order, the values of `Cc1ccc(C(C)C)cc1CON1C(=N)N=C(N)NC1(C)C.Cl` are 94%, 92% and 66%.
In the same order, the values of `c1ccc(CN2CCc3cc4nccc(N5CCNCC5)c4cc32)cc1` are 100%, 99% and 9%.
With `CC(C)Cc1ccc(N2CCN(CCCCNC(=O)c3ccc(NC(=O)c4ccc(Cl)c(Cl)c4)cc3)CC2)cc1`, the results for the Inhibition in test [1], in test [2] and in test [3] were 94%, 25% and 21%, respectively.
The matching figures for `O=C(O)C(F)(F)F.c1ccc(CNCCn2c(-c3ccc4c(c3)CCO4)nc3c(N4CCCC4)cccc32)cc1`: 82%, 85% and 9%.
The matching figures for `O=C(Nc1cccc(CN2CCCN(Cc3ccc4c(c3)OCO4)CC2)c1)c1ccc(-c2ccccc2)cc1.O=C(O)C(F)(F)F`: 90%, 19% and 48%.
The matching figures for `Cc1cc(NCCc2ccccc2)nc(NC(=N)Nc2cccc([N+](=O)[O-])c2)n1`: 100%, 100% and 21%.
For `O=C(O)C(F)(F)F.O=c1[nH]ccc2nc(N[C@@H]3CCNC3)nc(Nc3cc(Cl)cc(Cl)c3)c12`, the Inhibition is recorded as 100% in test [1], 99% in test [2] and 99% in test [3].
As for `COc1ccc(C(=O)N2CCC3(CC2)C(=O)N(CC(=O)NC2CCCCC2)CN3c2ccccc2)c(OC)c1`, the Inhibition in test [1] worked out at 100%; in test [2] it was 99%; in test [3] it was 4%.
In the same order, the values of `Cc1cc([N+](=O)[O-])ccc1N1CCN(CCCCNC(=O)c2ccc(NC(=O)c3ccc(Cl)cc3)cc2)CC1` are 92%, 0% and 33%.
The matching figures for `Cc1ccc(NC(=O)NC2CCN(CCCCCNC(=O)/C=C/c3ccc(Cl)c(Cl)c3)CC2)cc1C`: 100%, 25% and 36%.
On to `COc1ccc2ncc(Cl)c(CCN3CC[C@@H](CNCc4cc5c(cn4)OCS5)C3)c2n1.Cl`, for which the Inhibition is given as 99% in test [1], 31% in test [2] and 22% in test [3].
The matching figures for `CCCC(C)Nc1nc(C)cc(N[C@@H](CC(C)C)C(=O)NCc2cccc(F)c2)n1.O=C(O)C(F)(F)F` (stereo not given in full): 96%, 63% and 1%.
In the same order, the values of `COc1ccc(Cn2c(Nc3cccc(C(F)(F)F)c3)nc3cc(C(=O)NCCN4CCCC4)cnc32)cc1Cl` are 97%, 31% and 10%.
On to `O=C(Nc1ccc(Cl)c(C(F)(F)F)c1)NC1CCN(CCCCCNC(=O)C2CC2c2ccc(Cl)c(Cl)c2)CC1` (stereo not given), for which the Inhibition in test [1] is given as 100%; in test [2], 41%; in test [3], 79%.
Take `C=CCCCNCC(NCCCNc1cc(=O)c2ccccc2[nH]1)c1cc(Br)cc(Br)c1` (stereo not given): the Inhibition is given as 94% in test [1], 19% in test [2] and 0% in test [3].
In the same order, the values of `CN=c1nc(NN=Cc2ccccc2Cl)[nH]c(=Nc2cccc(C(F)(F)F)c2)[nH]1.Cl` are 84%, 0% and 12%.
The matching figures for `CC1(C)N=C(N)N=C(NOCCCCCCONC2=NC(N)=NC(C)(C)N2)N1`: 95%, 98% and 34%.
The matching figures for `O=C(Cn1c2ccccc2c(=O)c2ccc(Cl)cc21)Nc1ccc(C(F)(F)F)cc1`: 99%, 100% and 30%.
For `COc1ccc(NC(=O)NC2CCN(CCCCCNC(=O)/C=C/c3ccc(Cl)c(Cl)c3)C2)c(OC)c1` (stereo not given), the Inhibition in test [1] was determined as 96%; in test [2], 9%; in test [3], 24%.
In the same order, the values of `NC1CCCN(Cc2ccc(-c3cccc(-c4nc5cc(F)ccc5[nH]4)c3)cc2)C1.O=C(O)C(F)(F)F` (stereo not given) are 100%, 75% and 54%.
In the same order, the values of `CC(O)C1CCCCN1C(=O)c1ccc(-c2ccc(-c3nc4ccccc4[nH]3)s2)cc1` (stereo not given) are 100%, 98% and 33%.
The matching figures for `CC(C)CC(NC(=O)c1cccc(OCCN2CCOCC2)c1)C(=O)NC(/C=N/NC(=O)c1ccccc1)CCc1ccccc1` (stereo not given): 96%, 88% and 0%.
Consider `Clc1cc(Cl)c2cc(CN[C@H]3CCC[C@@H]3CNc3nc4ccccc4[nH]3)[nH]c2c1`, for which the Inhibition in test [1] turned out to be 99%; in test [2] it was 58%; in test [3], 85%.
In the same order, the values of `CCc1ccc(CN2CCC(CN(c3ccc(N4CCOCC4)c(F)c3)S(=O)(=O)c3ccc(C(C)(C)CC)cc3)CC2)cc1.Cl` are 93%, 94% and 26%.
Turning to `COc1ccc2nccc([C@@H](O)CN3CCC(NCCOc4c(C)cccc4F)CC3)c2c1.O=C(O)C(=O)O`, the results for the Inhibition in test [1], in test [2] and in test [3] were 100%, 95% and 4%, respectively.
The matching figures for `COc1ccc2[nH]c3ccccc3c(=O)c2c1`: 87%, 75% and 0%.
The matching figures for `Cc1nn(-c2cccc(C(F)(F)F)c2)c2sc(C(=O)NC3CCN(C(C)C)CC3)cc12`: 94%, 20% and 98%.
In the same order, the values of `CC(=O)Nc1cccc(C(=O)Nc2cccc(-c3csc(-c4nc5ccccc5[nH]4)c3)c2)c1` are 96%, 97% and 39%.
As to `CC(=O)Nc1cccc(C(=O)Nc2cccc(-c3ccc(-c4nc5cc(F)ccc5[nH]4)cc3)c2)c1`, the figures for the Inhibition in test [1], in test [2] and in test [3] were 95%, 9% and 60%, respectively.
In the same order, the values of `O=C(Nc1ccon1)c1cc(-c2cccnc2)nc2ccc(Br)cc12` are 99%, 77% and 7%.
In the case of `CS(=O)(=O)Cc1ccc(Nc2ncc(Cl)c(Nc3cccnc3C(N)=O)n2)cc1.Cl`, the Inhibition in test [1] came to 97%; in test [2], 97%; in test [3], 54%.
In the case of `CCCC(=O)Nc1ccc(Nc2nc(C)cc(N3CCCC3)n2)cc1`, the Inhibition in test [1] was 100%; in test [2], 46%; in test [3], 31%.
In the same order, the values of `O=C(/C=C/c1ccc(Cl)c(Cl)c1)NCCCCCN1CCCN(C(=O)Nc2ccc(Cl)cc2)CC1` are 100%, 0% and 21%.
In the same order, the values of `N=C(N)c1ccc(Oc2ccc(C(=N)N)cc2)cc1.O=S(=O)(O)CCO` are 92%, 85% and 18%.
The matching figures for `COc1ccc2nc(-c3ccc(C(=O)NCCCN4CCN(c5cc(Cl)ccc5OC)CC4)cc3)[nH]c2c1`: 97%, 53% and 0%.
As to `CCOc1cc(C(=O)N[C@@H](Cc2ccccc2)[C@H](O)CNCc2cccc(OC)c2)cc(N2CCCCS2(=O)=O)c1.Cl`, the Inhibition worked out at 97% in test [1], 94% in test [2] and 3% in test [3].
In the same order, the values of `Cc1cccc2nc(-c3cccc(-c4ccc(C(=O)NCc5ccccc5S(C)(=O)=O)cc4)c3)[nH]c12` are 100%, 27% and 17%.
